Reference: the supplement of paper PMC9844399
Counter-ions that a name gives are not always drawn.

System: HeLa
Assay: nuclear count per well, robust Z-score vs DMSO; higher = more cells (less toxicity)
Settings: 10 µM; 6 h
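Note: Hoechst-stained nuclei counted by automated confocal imaging of four fields per well in 384-well plates, with the robust Z-score based on the per-plate DMSO median and robust SD.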

First: CC1=C(/C=C/C(C)=C/C=C/C(C)=C/C(=O)O)C(C)(C)CCC1 [All trans retinoic acid]
Second: CC(C)=CCC/C(C)=C/CC/C(C)=C/CSCC(=O)O [Farnesylthioacetic acid]
The “nuclear count per well” value of the first is higher: -0.749 for the first, -0.812 for the second.

First: CCCCCCCCCCCCC/C=C/[C@@H](O)[C@H](CO)N(C)C [N,N-Dimethylsphingosine]
Second: CCCCCCCCCCCCCCCCOCC(COP(=O)([O-])OCC[N+](C)(C)C)OC (configuration not stated) [1-Hexadecyl-2-methylglycero-3 PC]
The “nuclear count per well” value of the first is lower: -0.832 for the first, -0.31 for the second.

Going from CC1(C)C[C@@H]1C(=O)N/C(=C\CCCCSC[C@H](N)C(=O)O)C(=O)O to CCCCC[C@H](O)/C=C/[C@H]1[C@H](O)CC(=O)[C@@H]1CCCCCCC(=O)O [Prostaglandin  E1], the “nuclear count per well” value falls from 0.617 to 0.229.

First: Cc1cn(-c2cc(NC(=O)c3ccc(C)c(Nc4nccc(-c5cccnc5)n4)c3)cc(C(F)(F)F)c2)cn1 [Nilotinib]
Second: Cc1oncc1C(=O)Nc1ccc(C(F)(F)F)cc1 [Leflunomide]
The “nuclear count per well” value of the first is lower: -0.24 for the first, 0.618 for the second.

Going from CCCc1nc(C)c2c(=O)nc(-c3cc(S(=O)(=O)N4CCN(CC)CC4)ccc3OCC)[nH]n12 [Vardenafil] to Cc1nc(-c2ccc(OCC(C)C)c(C#N)c2)sc1C(=O)O [Febuxostat], the “nuclear count per well” value rises from -0.564 to -0.407.

Going from C=C(C)[C@@H]1CC[C@]2(C(=O)O)CC[C@]3(C)[C@H](CC[C@@H]4[C@@]5(C)CC[C@H](O)C(C)(C)[C@@H]5CC[C@]43C)[C@@H]12 [Betulinic acid] to C[C@]12CCC(=O)C=C1[C@@H]1C[C@@H]1[C@H]1[C@@H]3[C@@H]4C[C@@H]4[C@@]4(CCC(=O)O4)[C@@]3(C)CC[C@@H]12 [Drospirenone], the “nuclear count per well” value rises from -0.148 to -0.133.

Going from Cc1ccc2c(c1)C(=O)C1(O)CCN(c3ccccc3)C1=N2 (configuration not stated) [Blebbistatin] to Cc1ccc(O)c([C@H](CCN(C(C)C)C(C)C)c2ccccc2)c1 [Tolterodine Tartrate], the “nuclear count per well” value rises from 0.352 to 0.854.

First: CC[C@H]1OC(=O)[C@H](C)[C@@H](O[C@H]2C[C@@](C)(OC)[C@@H](O)[C@H](C)O2)[C@H](C)[C@@H](O[C@@H]2O[C@H](C)C[C@H](N(C)C)[C@H]2O)[C@](C)(O)C[C@@H](C)C(=O)[C@H](C)[C@@H](O)[C@]1(C)O [Erythromycin]
Second: CN(C)[C@@H]1C(O)=C(C(N)=O)C(=O)[C@@]2(O)C(O)=C3C(=O)c4c(O)ccc(Cl)c4[C@@H](O)[C@H]3C[C@@H]12
The “nuclear count per well” value of the first is lower: 0.151 for the first, 1.38 for the second.

First: CCC(c1ccc(OCCN(CC)CC)cc1)C(CC)c1ccc(OCCN(CC)CC)cc1 (configuration not stated) [Coralgil]
Second: CCN(CC)CCCCN1c2ccccc2Oc2ccc(Cl)cc21 [Akt Inhibitor X]
The “nuclear count per well” value of the first is lower: -0.0943 for the first, 0.772 for the second.

Compared with C[C@H](Cn1cnc2c(N)ncnc21)OCP(=O)(O)O [Tenofovir], Cn1c(=O)c2c(ncn2CC(O)CO)n(C)c1=O (configuration not stated) [Dyphylline] is higher in “nuclear count per well” value: 0.802 for the first, 1.46 for the second.

Going from CCOC(=O)C1=C(C)NC(=S)NC1c1cccc(O)c1 (configuration not stated) [Monastrol] to CCOC(=O)C1=C(COCCN)NC(C)=C(C(=O)OC)C1c1ccccc1Cl (configuration not stated) [Amlodipine besylate], the “nuclear count per well” value falls from 0.338 to -1.29.

First: c1ccc2c(CC3=NCCN3)cccc2c1
Second: CCN(CC)C(=O)C1(c2ccccc2)CC1CN (configuration not stated)
The “nuclear count per well” value of the first is higher: 0.219 for the first, -0.371 for the second.

Compared with Cc1ccc(C(=O)COC(=O)c2cccc(NC(=O)c3ccc([N+](=O)[O-])cc3[N+](=O)[O-])c2)cc1, COC(=O)C1=C(C)NC(C)=C(C(=O)OCC(C)C)C1c1ccccc1[N+](=O)[O-] (configuration not stated) [Nisoldipine] is higher in “nuclear count per well” value: -0.226 for the first, 0.984 for the second.

First: Cc1nnc(C(C)C)n1C1C[C@H]2CC[C@@H](C1)N2CC[C@H](NC(=O)C1CCC(F)(F)CC1)c1ccccc1 (stereo in doubt) [Maraviroc]
Second: N[C@@H](C(=O)N[C@@H]1C(=O)N2C(C(=O)O)=C(Cl)CS[C@H]12)c1ccccc1 [Cefaclor]
The “nuclear count per well” value of the first is higher: 0.433 for the first, -0.195 for the second.

Going from NCCC(O)(P(=O)(O)O)P(=O)(O)O [Pamidronate Disodium  Pentahydrate (Pamidronic Acid)] to O=c1[nH]c(=O)n([C@@H]2O[C@H](CO)[C@@H](O)[C@@H]2F)cc1I [Fialuridine], the “nuclear count per well” value falls from 0.523 to -0.598.

Compared with COc1ccc2c(c1)c(CC(=O)N1CCOCC1)c(C)n2C(=O)c1ccc(Cl)cc1, CNC(=O)c1ccccc1Oc1nc(Nc2cc(OC)c(OC)c(OC)c2)ncc1Br is lower in “nuclear count per well” value: 0.166 for the first, -2.32 for the second.
